An excerpt weighted towards active compounds, which were near 21% of everything screened.
RORgamma inh: inhibitors of mouse ROR gamma transcriptional activity. P51450. Drosophila S2 Gal4-RORgamma UAS-luciferase reporter, 20 h. Potency, µM (top dose mostly 53.6 µM), inactives show at the highest dose activity change, negative = inhibition, usual class: inhibitors. 310,000 compounds, 5.4% hits. AID 2551; further: potency means the concentration at half of the fitted maximal effect; nearly all actives have a fitted effect of over 60% in size
Target sequence (P51450 whole entry, looked up, the tested form may be a part): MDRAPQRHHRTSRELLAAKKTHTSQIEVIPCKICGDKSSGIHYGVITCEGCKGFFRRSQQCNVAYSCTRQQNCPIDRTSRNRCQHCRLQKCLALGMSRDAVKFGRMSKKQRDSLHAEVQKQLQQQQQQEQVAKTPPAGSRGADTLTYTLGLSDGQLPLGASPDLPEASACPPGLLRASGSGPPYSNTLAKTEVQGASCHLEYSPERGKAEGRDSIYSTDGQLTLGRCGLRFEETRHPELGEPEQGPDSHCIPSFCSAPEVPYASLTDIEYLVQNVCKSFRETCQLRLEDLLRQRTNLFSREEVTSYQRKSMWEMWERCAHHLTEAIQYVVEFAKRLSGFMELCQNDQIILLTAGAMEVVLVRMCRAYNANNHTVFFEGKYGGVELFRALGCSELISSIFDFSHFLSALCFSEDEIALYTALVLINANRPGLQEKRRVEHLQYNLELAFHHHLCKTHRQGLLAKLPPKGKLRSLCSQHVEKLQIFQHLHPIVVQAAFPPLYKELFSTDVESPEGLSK
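Stably transfected Drosophila Schneider cells are the test system, with ROR gamma fused to Gal4 and luciferase under UAS control; luminescence is read after 20 hr of 700 uM copper sulfate induction at ambient temperature.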
TDP1 cell noCPT: qHTS for Inhibitors of human tyrosyl-DNA phosphodiesterase 1 (TDP1): qHTS in cells in absence of CPT | Potency, µM (top dose mostly 46.2 µM), inactives show at the top dose activity change, negative = growth inhibition, hits mostly inhibitors | DT40 Tdp1-/- hTDP1 cells, no CPT, ATP luminescence, 48 h | AID 686978, 2013 | 420,000 compounds, 15% hits; further: potency means the concentration at half of the fitted maximal effect; nearly all actives have a fitted effect of over 55% in size
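No-CPT arm: Tdp1-/-;hTDP1 DT40 cells (400/well) plus compounds, incubated ≥48 hr at 37 °C. Readout CellTiter-Glo luminescence.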
IL1B secr inh: inflammasome signaling inhibition, IL-1 beta readout; THP-1 LPS/ATP IL-1B secretion, AlphaLISA, 16 h; hits give low values; activity change, % at 57.5 µM; 360,000 compounds, 4.7% hits; AID 743279; in the data active means activity change below about -50%; inconclusive means mostly about -30% to -49%
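Secreted IL-1B measured by AlphaLISA bead assay after 16 h compound exposure of THP-1 cells; compounds (final up to 57.5 uM) added 1 h before LPS (250 ng/mL) and ATP (1.25 mM) stimulation; lower signal means less secretion.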
ELG1 DNA repair: inhibitors of ELG1-dependent DNA repair in HEK293T cells. Potency, µM (highest dose often 46.1 µM), for the others: at the highest dose activity change, negative = inhibition, usual class: inhibitors. HEK293T ELG1-luciferase reporter, luminescence, 16 h; DNA damage induced by 5-fluorouridine. AID 504467. 330,000 compounds, 2.3% hits; further: potency means the concentration at half of the fitted maximal effect; nearly all actives have a fitted effect of over 55% in size
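HEK293T cells expressing luciferase-tagged ELG1 (2,000/well) received 5-Fluorouridine plus compound or DMSO for 16 hr at 37 °C. Luciferase was read by ONE-Glo luminescence after 30 min at room temperature.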
Gal4-VP16 FLuc: inhibits Gal4-VP16 luciferase reporter, ROR gamma counter-screen; Potency, µM (series often up to 53.6 µM), inactives show at the top dose activity, negative = inhibition, most hits filed as inhibitors; 310,000 compounds, 3.5% hits; Drosophila S2 Gal4-VP16 UAS-luciferase, luminescence, 20 h;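 further: Gal4-VP16 expression switched on by copper sulfate through the metallothionein promoter; potency means the concentration at half of the fitted maximal effect; nearly all actives have a fitted effect of over 50% in size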
TDP1 cell CPT: DT40-hTDP1 cell growth loss with CPT; 420,000 compounds, 12% hits; chicken DT40 Tdp1-/-;hTDP1 cells + 20 nM CPT, ATP luminescence, 48 h; Potency, µM (series often up to 46.2 µM), for the others: at the top dose activity change, negative = growth inhibition, hits mostly inhibitors; AID 686979; further: potency means the concentration at half of the fitted maximal effect; nearly all actives have a fitted effect of over 55% in size
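Cell growth measured by CellTiter-Glo luminescence after a minimum 48 h, 37 C compound exposure with 20 nM CPT in Tdp1-knockout DT40 cells stably expressing hTDP1, seeded 400/well; qHTS titration format.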
* marks the source's active call; other numbers are inactive results; ? = inconclusive; . = not tested or not shown. Unless noted, the call rests on the fitted dose curve; in most records, active means well fitted curve in the direction sought with a large enough effect; inconclusive means small, poorly fitted or top-dose-only effect, or another doubt; inactive means no such curve, though single readings can be large; an effect the other way counts as inactive or inconclusive. On the % scale 0 is the no-effect control and ±100 the full control effect.

SMILES	RORgamma inh	TDP1 cell noCPT	IL1B secr inh	ELG1 DNA repair	Gal4-VP16 FLuc	TDP1 cell CPT
CCn1cc(C(=O)NCCCN(CC(C)C)CC(C)C)c(=O)c2cc(S(=O)(=O)N3CCc4ccccc4C3)ccc21	.	-10%	.	.	.	8%
O=C(Nc1cccc(F)c1)c1ccccc1	15%	0%	-12	?	5%	-29%
COc1cc(/C=C2\CC/C(=C\c3cc(OC)c(O)c(OC)c3)C2=O)cc(OC)c1O	?	5.8µM*	-103*	7.3µM*	?	6.5µM*
COc1ccc(-c2cc(=O)c3c(OC)c(OC)c(OC)c(OC)c3o2)cc1OC	?	21µM*	-26	?	-2%	21µM*
Cc1ccccc1NS(=O)(=O)c1ccc(C(=O)N2CCN(c3ccccc3O)CC2)cc1	66%	15µM*	?	?	-10%	12µM*
Cc1ccn2cc(-c3cc4ccccc4oc3=O)nc2c1	2.5µM*	?	0	?	?	-21%
CCc1ccc(S(=O)(=O)c2cn(C)c3cc(N4CCC(C)CC4)c(F)cc3c2=O)cc1	.	15µM*	.	.	.	15µM*
O=C(Cn1c(=O)c2sccc2n(Cc2ccc([N+](=O)[O-])cc2)c1=O)NCCc1ccccc1	?	13µM*	-28	?	1%	?
Nc1ccc(Sc2cc(Cl)nc(N)n2)cc1	88%	.	.	13%	-1%	.
COc1ccc(C)c2sc(NC(=O)c3ccc(S(=O)(=O)N(C)C)cc3)nc12	.	-24%	.	.	.	-28%
COC(=O)c1ccc(C(=O)OC)c(NC(=S)N2CCCC2)c1	-32%	3%	6	-4%	-7%	3%
CCOc1cc(N2CCOCC2)c(OCC)cc1NC(=O)c1oc2ccccc2c1C	0%	?	-6	-1%	-2%	-14%
OCc1ccccc1-c1ccc2nncn2c1	.	0%	33	.	.	7%
CNC(=S)/N=C/NOCc1c(Cl)cccc1Cl	?	-1%	6	?	9%	7%
COc1cc(NC(=O)CCl)ccc(=O)c1	.	18µM*	-14	.	.	13µM*
O=c1c2ccccc2nc(-c2ccccc2Cl)n1O	10µM*	-10%	20	-6%	?	12%
O=C(NCCCn1ccnc1)c1ccccc1NS(=O)(=O)c1ccc(F)c(F)c1	0%	?	-2	3%	-15%	16µM*
COc1ccc(C2=Nc3ccccc3N(C(=O)c3ccncc3)C2C(=O)NC(C)(C)C)cc1 (stereo not drawn)	.	-20%	0	.	.	-5%
O=C1CCCc2c1[nH]c1ccc(CN3CCCCC3)cc21	-2%	?	-52*	?	-2%	16µM*
Cc1ccc(S(=O)(=O)N(C)C)cc1NC(=O)c1ccc2ccccc2n1	-1%	?	19	6%	-6%	21µM*
COc1ccc(-n2ccn(CC(=O)Nc3ccccc3C(F)(F)F)c(=O)c2=O)cc1OC	.	-4%	.	.	.	-10%
Cc1ccccc1NC(=S)NCc1ccc2c(c1)OCO2	2.5µM*	-25%	-4	3%	10µM*	-16%
Nc1nc(Nc2cccc(F)c2)nc(NCc2ccco2)c1[N+](=O)[O-]	33%	?	-4	0%	-1%	-79%
COc1ccc(C2CC(C(F)(F)F)n3nc(C(=O)Nc4ccc5c(c4)OCO5)cc3N2)cc1 (stereo not drawn)	17%	?	-2	23µM*	1%	?
Fc1ccc(NC(=S)N2CCOCC2)c(F)c1	0%	14%	4	-1%	-6%	0%
SMILES	RORgamma inh	TDP1 cell noCPT	IL1B secr inh	ELG1 DNA repair	Gal4-VP16 FLuc	TDP1 cell CPT
CCCCCCCC/C=C\CCCCCCCC(=O)NC(C)C(=O)O (stereo not drawn)	2%	.	.	.	-1%	.
CCn1c(C)nc2cc(C(=O)N/N=C(\C)c3ccc(OC)cc3O)ccc21	1µM*	10µM*	123	7.3µM*	2.8µM*	9.2µM*
Cn1c(N)c(C(=O)c2ccc(F)cc2F)c(=O)n(C)c1=O	?	-5%	19	?	2%	-1%
COCCCN1C(=O)c2ccccc2CC1(C)C(=O)NC1CCCCC1 (stereo not drawn)	.	-9%	.	.	.	2%
COc1ccc(CN2CCC3(CCC(CNC(=O)c4ccnn4C)O3)CC2)c(C)c1C (stereo not drawn)	.	?	.	.	.	-29%
CCC(=O)Nc1ccc(S(=O)(=O)Nc2cccnc2)cc1	17%	-9%	17	4%	-17%	-7%
CN(C(=O)CSc1nc2ccccc2n1CCc1ccccc1)C1CCS(=O)(=O)C1 (stereo not drawn)	16µM*	-21%	?	-9%	?	-24%
Cc1cccc(C(=O)N/N=C2\CS(=O)(=O)N(C)c3ccsc32)c1	?	13µM*	22	?	-26%	21µM*

From PubChem BioAssay
